The source made the active and inactive calls.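 Rule for the calls, unless noted: active = inhibition at or above 50% at 10 µM; inactive = inhibition below 50%.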

A short description of assay [1]: inhibitors of TNFa-induced NFkB p65 translocation, primary screen, imaging, HUVEC, MLSMR starter and 10KST1 sets (AID 438;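 active = inhibition above 20% together with a positive visual image hit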;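 note: compound added about 3h40 before a 20 min TNFalpha stimulation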;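 for inhibition: signal is the nuclear over cytoplasmic p65 intensity ratio per well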). The note with it: HUVEC TNFa-induced p65 nuclear translocation; cell count: measured here: nuclei count (cytotoxicity indicator), at 2.08 µM; inhibition: at 2 µM, stronger effect = higher value, 0% TNFa-plus-vehicle, 100% no-TNFa wells.
A short description of assay [2]: reduction of polyQ htt aggregates in cells – imaging, exon1htt(103Q)mCFP cells, high-content imaging, primary screen (AID 483;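 active = visual image review flags a hit and inhibition of aggregation exceeds 20%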;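 note: compound exposure lasted 3 days before fixation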;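 for nuclei count: percent of the per-plate median nuclei count of sample wells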). The following applies: exon1htt(103Q)mCFP cell line, aggregate imaging, at 2 µM; inhibition of aggregation: stronger effect = higher value; nuclei count: measured here: cell count, toxicity.
The nature of assay [3]: endothelial E-selectin expression blockers – imaging, HUVEC, immunofluorescence, MLSMR starter and 10KST1 sets, primary screen (AID 487;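 active = visually confirmed hit in the image check and inhibition above 20%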;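 for inhibition: signal is fraction of cell area covered by stained E-selectin grains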;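 for nuclei count: 100% = median nuclei count of all wells on the same plate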). The note with it: HUVEC TNFalpha-induced E-selectin immunofluorescence imaging, at 2 µM; inhibition: stronger effect = higher value; nuclei count: measured here: cell number, toxicity.
The target of assay [4] is Voltage-gated potassium channel subunit beta-2 (Rattus norvegicus) (UniProt P62483). The assay can be described thus: inhibitors of rat Kvbeta2 reductase activity – biochemical, NADPH fluorescence, primary screen (AID 622;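 active = fluorescence slope higher than the sample average by over 3 SD, cut at about -0.22 in these data, passing the limit was not always enough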;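 note: slope of raw intensity against log time taken from 70 to 1610 s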). The following applies: recombinant KvBeta, 4-cyanobenzaldehyde reduction, at 10 µM, stronger effect = higher value.
The target is the same in assay [5]. The assay can be described thus: enhancers of rat Kvbeta2 NADPH turnover – biochemical, NADPH fluorescence, primary screen (AID 623;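 active = NADPH fluorescence slope more negative than the mean of all samples by about 3 SD, 99.7% confidence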;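 note: fluorescence intensity change per second fitted from 20 to 320 s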). The note with it: Recombinant KvBeta, NADPH fluorescence decrease slope, 10 min; at 10 µM; stronger effect = lower value.
Assay [6] addresses Alpha-2C adrenergic receptor (Homo sapiens) (UniProt P18825). The assay can be described thus: compounds altering alpha2C-coupled GIRK flux – cell-based, HEK293 alpha2C/GIRK1/2, thallium flux, primary screen (AID 624;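 active = fluorescence slope after compound addition differing from the mean of all screened samples at 99.7% confidence, in either direction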;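 note: slope of fluorescence ratio to pre-addition baseline per second over 15 to 24 s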). The note with it: thallium flux BTC fluorescence, at 10 µM, actives lie on both sides.
Assay [7] can be described thus: blockers of RIG-like receptor reporter activation – cell-based, Sendai virus stimulus, luciferase, 10K MLSCN set, TLR/RLR signaling modifier project, primary screen (AID 602276).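 Note: firefly luciferase from ISG56 promoter only with Renilla not read in this screen; 0% = Sendai virus plus DMSO and 100% = medium plus DMSO without virus.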 The following applies: HEK293 RL24 IRF3 luciferase reporter, at 10 µM, stronger effect = higher value.
The nature of assay [8]: TLR3 IRF3 reporter activation blockers – cell-based, poly I:C stimulus, luciferase, 10K MLSCN set, primary screen (AID 602277;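 active = inhibition of the reporter signal at or above 50%; inactive = inhibition below 50%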). The following applies: HEK293-TLR3 RL24 IRF3 luciferase reporter, at 10 µM, stronger effect = higher value.

Sequence of Voltage-gated potassium channel subunit beta-2 (Rattus norvegicus) (P62483 whole entry, looked up): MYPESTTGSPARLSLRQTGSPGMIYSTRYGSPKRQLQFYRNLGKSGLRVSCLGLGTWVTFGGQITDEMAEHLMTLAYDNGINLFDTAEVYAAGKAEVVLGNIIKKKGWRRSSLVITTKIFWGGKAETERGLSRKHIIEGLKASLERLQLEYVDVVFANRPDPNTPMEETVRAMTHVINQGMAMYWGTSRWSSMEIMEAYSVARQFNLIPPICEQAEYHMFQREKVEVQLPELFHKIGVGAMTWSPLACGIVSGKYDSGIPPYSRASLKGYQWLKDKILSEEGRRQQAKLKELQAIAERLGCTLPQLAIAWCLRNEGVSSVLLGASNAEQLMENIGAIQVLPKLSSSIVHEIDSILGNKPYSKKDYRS
Sequence of Alpha-2C adrenergic receptor (Homo sapiens) (P18825 whole entry, looked up): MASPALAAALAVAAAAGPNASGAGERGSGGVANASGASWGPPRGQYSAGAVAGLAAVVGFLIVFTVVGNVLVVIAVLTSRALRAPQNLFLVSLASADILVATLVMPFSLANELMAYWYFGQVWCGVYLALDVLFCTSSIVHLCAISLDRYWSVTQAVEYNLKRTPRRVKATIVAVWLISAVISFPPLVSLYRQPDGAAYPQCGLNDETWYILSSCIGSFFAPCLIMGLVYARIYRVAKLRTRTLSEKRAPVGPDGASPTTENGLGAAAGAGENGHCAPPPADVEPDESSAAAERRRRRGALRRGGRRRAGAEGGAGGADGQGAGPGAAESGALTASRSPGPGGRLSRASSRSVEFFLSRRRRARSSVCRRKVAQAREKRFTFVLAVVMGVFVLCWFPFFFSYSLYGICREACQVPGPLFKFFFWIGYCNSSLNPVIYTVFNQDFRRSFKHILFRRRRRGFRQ

Regarding `COCCN1CCN(c2c(C)c(C)nc3cc(-c4cccc(OC)c4)nn23)CC1`, the cell count in assay [1] was 367. Further, the inhibition in assay [1] is -6.1% (inactive); in assay [3], -52.9% (inactive); in assay [7], 15.2% (inactive); in assay [8] it was 16.1% (inactive). For the same compound, in assay [2], the inhibition of aggregation is -9.2% (inactive). Further, the nuclei count in assay [2] worked out at 80.5%; in assay [3] it was 106%. Also, the fluorescence slope in assay [4] was -0.567 (inactive). Further, in assay [5], the NADPH fluorescence slope is -3.9e-05 (inactive). In addition, in assay [6], the slope was 0.0105 (inactive).
Take `CCc1nc(N)c(C#N)c(-c2ccncc2)c1C`: in assay [1], the cell count was 598. The inhibition in assay [1] was 6.3% (inactive); in assay [3], -24.5% (inactive); in assay [7] it was 9.38% (inactive); in assay [8] it was 19.4% (inactive). Moreover, the inhibition of aggregation in assay [2] was -19.7% (inactive). Moreover, the nuclei count in assay [2] stood at 100%; in assay [3], 106%. Moreover, the fluorescence slope in assay [4] is -0.605 (inactive). The NADPH fluorescence slope in assay [5] was -3.1e-05 (inactive). In addition, the slope in assay [6] is 0.00327 (inactive).
For `COc1ccc(CN(CC(=O)NCc2ccco2)C(=O)CCC(=O)Nc2nccs2)cc1`, the cell count in assay [1] worked out at 438. In addition, the inhibition was 3.6% (inactive) in assay [1], -24.4% (inactive) in assay [3], 11.3% (inactive) in assay [7] and 12.7% (inactive) in assay [8]. In addition, the inhibition of aggregation in assay [2] is -4.3% (inactive). Also, the values for the nuclei count in assay [2] and in assay [3] were 102% and 114%, respectively. In assay [4], the fluorescence slope is -0.403 (inactive). In addition, the NADPH fluorescence slope in assay [5] is -3.8e-05 (inactive). For the same compound, the slope in assay [6] was 0.00588 (inactive).
`Cn1c(=O)c2c(nc(NCc3ccccc3)n2CCCc2ccccc2)n(C)c1=O`: the cell count in assay [1] was 759. Besides, the inhibition in assay [1] was -1.6% (inactive); in assay [3], -77.1% (inactive); in assay [7], 16.3% (inactive); in assay [8] it was 26.8% (inactive). The inhibition of aggregation in assay [2] is 5.6% (inactive). The nuclei count came to 101% in assay [2] and 121% in assay [3]. The fluorescence slope in assay [4] was -0.521 (inactive). In assay [5], the NADPH fluorescence slope was -1.3e-05 (inactive). Moreover, in assay [6], the slope was 0.00474 (inactive).
With `Cc1ccc(NC(=O)CSc2nnc(CNC(=O)c3c(F)cccc3Cl)o2)cc1`, the cell count in assay [1] came out at 645. The inhibition in assay [1] was -10% (inactive); in assay [3], -49% (inactive); in assay [7], 1.9% (inactive); in assay [8], 10.9% (inactive). Also, in assay [2], the inhibition of aggregation is -19.6% (inactive). The nuclei count in assay [2] turned out to be 108%; in assay [3] it was 118%. The fluorescence slope in assay [4] is -0.346 (inactive). In addition, in assay [5], the NADPH fluorescence slope is -7.5e-06 (inactive). The slope in assay [6] is 0.00601 (inactive).
With `CCc1c(C(=O)N2CCOCC2)csc1C`, the cell count in assay [1] was 295. Also, the inhibition is -3.7% (inactive) in assay [1], -4.5% (inactive) in assay [3], -0.247% (inactive) in assay [7] and -13.5% (inactive) in assay [8]. For the same compound, the inhibition of aggregation in assay [2] was -15% (inactive). Besides, the nuclei count in assay [2] and in assay [3] was 104% each time. Further, in assay [4], the fluorescence slope was -0.409 (inactive). Also, the NADPH fluorescence slope in assay [5] was -7.3e-05 (inactive). In addition, in assay [6], the slope was 0.00413 (inactive).
For `COc1ccc(CNC(=O)CN(C(=O)c2ccc(CN3CCOCC3)o2)C2CCCC2)cc1`, in assay [1], the cell count was found to be 449. Moreover, the inhibition in assay [1] was 5.5% (inactive); in assay [3] it was -94.6% (inactive); in assay [7] it was 17.1% (inactive); in assay [8] it was 11.7% (inactive). Besides, the inhibition of aggregation in assay [2] is -0.5% (inactive). In addition, the nuclei count in assay [2] worked out at 98.3%; in assay [3], 107%. In assay [4], the fluorescence slope was -0.613 (inactive). The NADPH fluorescence slope in assay [5] was -4.4e-05 (inactive). For the same compound, the slope in assay [6] was 0.00446 (inactive).
Regarding `CC(Sc1nc(-c2ccccc2)cc(C(F)(F)F)n1)C(=O)N1CCC(C(N)=O)CC1` (stereo not drawn), the cell count in assay [1] came to 446. Besides, the inhibition is 7.2% (inactive) in assay [1], -45.8% (inactive) in assay [3], 17.5% (inactive) in assay [7] and 24.5% (inactive) in assay [8]. In addition, in assay [2], the inhibition of aggregation is 8.9% (inactive). Further, the figures for the nuclei count in assay [2] and in assay [3] were 97.1% and 126%, respectively. For the same compound, in assay [4], the fluorescence slope is -0.455 (inactive). Also, in assay [5], the NADPH fluorescence slope was -8.9e-05 (inactive). For the same compound, the slope in assay [6] is 0.00612 (inactive).

These data come from PubChem BioAssay.
